{"source": "PubChem BioAssay AID588334", "about": "(Broad Institute, 2011)", "note": "Screen size: about 300,000 compounds; about 2,300 (0.77%) were called active. This is one part of a sample in which actives are shown more often than they occur. A number with no mark means an inactive call.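 How the source made its calls: active means mean activation of at least 80% with every replicate also reaching 80%; inconclusive means mean reaches 80% but some replicate falls short; inactive means the rest.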"}
{"experiment": "MITF-driven TRPM1 luciferase induction in melanoma cells – cell-based, SK-MEL-5, single point, primary screen (AID 588334);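 further: 0% = neutral control wells and 100% = parthenolide positive control wells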", "details": "SK-MEL-5 TRPM1-promoter luciferase, 24 h; at 12.5 µM; active compounds read high; % of positive control, neutral wells = 0"}
{"smiles": "CCOC(=O)C1CCCN(C(=O)C2CCN(S(=O)(=O)c3ccc(Cl)c(C(F)(F)F)c3)CC2)C1", "note": "(stereo unspecified)", "activation": "-3.48%"}
{"smiles": "O=S(=O)(Cc1ccc(Cl)cc1Cl)c1ccc(Cl)cc1", "activation": "16.2%"}
{"smiles": "CN(C(=O)c1cccc(NC(=O)Cc2ccc(NC(=O)C3CCCN(C(=O)C4CCCC4)C3)cc2)c1)C1CCC1", "note": "(stereo unspecified)", "activation": "-9.98%"}
{"smiles": "COc1cc(/C=C/c2ccc(/C=C/c3cc(OC)c(OC)c(OC)c3)cc2)cc(OC)c1OC", "activation": "-15.7%"}
{"smiles": "C=CC(=O)Nc1ccc(Nc2ccnc(Nc3ccc(N4CCN(C)CC4)cc3)n2)cc1", "activation": "-13.2%"}
{"smiles": "CC1CN(Cc2ccccc2)C(=S)NC1=O", "note": "(stereo unspecified)", "activation": "3.25%"}
{"smiles": "COC(=O)Cc1[nH]n(-c2nc3ccccc3s2)c(=O)c1C(C)=Nc1ccc(OC)cc1", "activation": "-94.9%"}
{"smiles": "O=C1COc2c1ccc(O)c2O", "activation": "1.19%"}
{"smiles": "O=C(COC(=O)c1ccccc1C(=O)c1ccccc1)c1ccco1", "activation": "1.5%"}
{"smiles": "CC(C)(C)c1nnc2sc(SCC(O)=C(C#N)c3nc4ccccc4[nH]3)nn2c1=O", "activation": "7.19%"}
{"smiles": "c1ccc(CSc2nnc(-c3ccco3)n2Cc2ccccc2)cc1", "activation": "94.3% (active)"}
{"smiles": "CCOc1ccc(C(=O)Nc2ccncc2)cc1", "activation": "41.4%"}
{"smiles": "COc1ccc2c(c1)CCc1c(C(=O)N3CCc4ccccc4C3)noc1-2", "activation": "18.4%"}
{"smiles": "Cc1nnsc1C(=O)N/N=C/c1cccc(C(F)(F)F)c1", "activation": "15.6%"}
{"smiles": "Cc1cc(OCc2cc(C(=O)NCc3cc(C(C)C)no3)no2)cc(C)c1Cl", "activation": "84.2% (active)"}
{"smiles": "COC(=O)c1cn(CC(=O)NCc2cccs2)c2ccccc12", "activation": "81.5% (active)"}
{"smiles": "COc1ccc2c(c1)C(=O)CC(c1ccccc1)O2", "note": "(stereo unspecified)", "activation": "54.8%"}
{"smiles": "C=CCn1c(SCc2c(C)noc2C)nc2sc3c(c2c1=O)CCC(C)C3", "note": "(stereo unspecified)", "activation": "-11.8%"}
{"smiles": "COc1ccc(/C=N/NC(=O)Nc2ccc3nsnc3c2)c(OC)c1", "activation": "4.9%"}
{"smiles": "CCCCc1ccc(NC(=S)N2CCCC(CO)C2)cc1", "note": "(stereo unspecified)", "activation": "105% (active)"}
{"smiles": "C/C(=N\\Nc1ccccc1)c1cccs1", "activation": "-5.68%"}
{"smiles": "COc1ccc(C(=O)NC(=S)NC2CCCCC2)cc1", "activation": "73.7%"}
{"smiles": "O=c1c(Cl)c(NC2CC2)cnn1-c1ccccc1", "activation": "6.24%"}
{"smiles": "Cc1cc(OCCCC(=O)Nc2cc(S(=O)(=O)N3CCOCC3)ccc2N2CCOCC2)ccc1Cl", "activation": "2.58%"}
{"smiles": "CCc1c(Nc2ccccc2Cl)nc(N)[nH]c1=O", "activation": "0.399%"}
{"smiles": "O=C1c2ccccc2C(=O)N1CCCCCCN1C(=O)c2ccccc2C1=O", "activation": "-10.4%"}
